Data taken from PubChem BioAssay (EPA / NIEHS).
Values joined by “and” are separate entries in the source; they are usually repeats but may differ in a detail not shown here. Identical values can stand only once. The source holds several records for some structures; these can differ, active in one and inactive in another. Active and inactive are the calls of the source. The calls were made as follows: active = hit-call score of the fitted dose curve at least 0.9, where 1 is the maximum; inactive = score below 0.9.

Experiment: BSK_3C_uPAR: BioMAP Diversity Plus: 3C Assay for Urokinase-type plasminogen activator receptor (uPAR) Biomarker Activity (AID 2282998)
Conditions: BioMAP 3C HUVEC, uPAR biomarker ELISA; actives raise or lower the signal
Procedure: BSK_3C is a cell-based, multiplexed-readout assay that uses umbilical vein endothelium, a human vascular primary cell, with measurements taken at 24 hours after chemical dosing in a 96-well plate.BSK_3CAR is an assay component measured in the BSK_3C assay. It measures uPAR antibody related to regulation of gene expression using ELISA technology.Data from the assay component BSK_3CAR was analyzed into 1 assay endpoint. This assay endpoint, BSK_3CAR, was analyzed with bidirectional fitting relative to DMSO as the negative control and baseline of activity. Using a type of binding reporter, gain or loss-of-signal activity can be used to understand changes in the signaling as they relate to the gene PLAUR. Furthermore, this assay endpoint can be referred to as a primary readout, because this assay has produced multiple assay endpoints where this one serves a signaling function. To generalize the intended target to other relatable targets, this assay endpoint is annotated to the cytokine intended target family, where the subfamily is plasmogen activator.
The levels of cell surface (or secreted, indicated by the prefix "s") biomarker endpoints were measured by ELISA. Overt cytotoxicity to cells in confluent adherent cultures (all systems other than the BT system) was assessed by measuring total protein levels using sulforhodamine B (SRB) staining in parallel cultures at the time of biomarker measurements, indicated as SRB endpoints. For proliferation assays for adherent cell types, individual cell types are cultured at sub-confluence and relative cell numbers quantified by SRB staining at time points optimized for each system (48 h: 3C and CASM3C systems; 72 h: BT and HDF3CGF systems; 96 h: SAg system). SRB was performed by staining cells with 0.1% SRB after fixation with 10% TCA and reading wells at 560 nm.Viability and proliferation of PBMC (T cells) was quantified by Alamar Blue reduction for the SAg and BT systems. For PBMC viability (referred to as PBMC Cytotoxicity within the assay endpoint names), cells were plated (75,000/well in a 96-well plate) and then chemical samples added for 1 h before addition of activators, SEB and TSST-1 (20 ng/mL final concentration each). Cells were incubated for 90 h. Then, Alamar Blue (20 uL/well) (Invitrogen, Cat DAL1100) was added for 6 h, and the plates were read with a fluorescence microplate reader at 546/580 nm (excitation/emission). For PBMC proliferation, cells were plated and activated as above but incubated for only 16 h prior to addition of Alamar Blue. Plates were read after 6 h.
For `CCCCCCCCCC[N+](C)(C)CCCCCCCCCC`, the AC50 was 2.43 µM (active). For `O=S(=O)(O)C(F)(F)C(F)(F)C(F)(F)C(F)(F)F`, the outcome was “inactive”. In the case of `O=C(O)C(F)(F)C(F)(F)C(F)(F)C(F)(F)C(F)(F)C(F)(F)C(F)(F)C(F)(F)F`, the outcome was “inactive” and the AC50 was 25 µM (active) and 51.6 µM (active). With `CCOC(=O)C(O)(c1ccc(Cl)cc1)c1ccc(Cl)cc1` the AC50 was 31.7 µM (active). In the case of `C=CC(=O)NCNC(=O)C=C`, the outcome was “inactive”. In the case of `CCCCCCCCOC(=O)c1ccccc1C(=O)OCCCCCCCC`, the outcome was “inactive”. For `Oc1c(Cl)c(Cl)c(Cl)c(Cl)c1Cl`, the AC50 was 13.5 µM (active) and 10.7 µM (active). With `Clc1ccc(Cl)cc1` the outcome was “inactive”. With `CCCCCCOC(=O)c1ccccc1C(=O)OCCCCCC` the outcome was “inactive”. With `O=C(O)C(F)(F)C(F)(F)C(F)(F)C(F)(F)C(F)(F)C(F)(F)C(F)(F)C(F)(F)C(F)(F)F` the outcome was “inactive” and the AC50 was 46.2 µM (active) and 51.4 µM (active). For `CC(C)(O)C(=O)Nc1ccc([N+](=O)[O-])c(C(F)(F)F)c1`, the outcome was “inactive”. In the case of `Cc1cccc(C)c1N`, the outcome was “inactive”. With `CCNc1nc(NC(C)C)nc(SC)n1` the outcome was “inactive”. In the case of `O=S(=O)(O)C(F)(F)C(F)(F)C(F)(F)C(F)(F)C(F)(F)C(F)(F)F`, the outcome was “inactive”. With `Cc1ccccc1[N+](=O)[O-]` the outcome was “inactive”. In the case of `Cc1cc2c3c(c1)C(c1ccccc1)=N[C@@H](NC(=O)c1ccncc1)C(=O)N3CC2`, the outcome was “inactive”. For `O=NN(c1ccccc1)c1ccccc1`, the outcome was “inactive”. In the case of `CC(c1ccc(O)cc1)(c1ccc(O)cc1)c1ccc(O)cc1`, the AC50 was 32.6 µM (active). In the case of `NS(=O)(=O)C(F)(F)C(F)(F)C(F)(F)C(F)(F)C(F)(F)C(F)(F)C(F)(F)C(F)(F)F`, the AC50 was 29.9 µM (active) and 42.3 µM (active) and 44.1 µM (active). In the case of `Nc1ccc(-c2ccc(N)cc2)cc1`, the outcome was “inactive”. For `C[C@]12CCC(=O)C=C1CC[C@@H]1[C@@H]2CC[C@]2(C)C(=O)CC[C@@H]12`, the outcome was “inactive”. For `CCC(C)(CC)c1cc(NC(=O)c2c(OC)cccc2OC)on1`, the outcome was “inactive”. With `Clc1ccc(C(c2ccccc2Cl)C(Cl)(Cl)Cl)cc1` (stereo not given) the AC50 was 21.3 µM (active). With `ClC1=C(Cl)[C@]2(Cl)[C@@H]3[C@@H]4C[C@@H]([C@H]5O[C@@H]45)[C@@H]3[C@@]1(Cl)C2(Cl)Cl` the outcome was “inactive”. For `Cc1ccccc1O`, the outcome was “inactive”. With `CO/C=C(/C(=O)OC)c1ccccc1COc1cccc(C(F)(F)F)n1` the AC50 was 36.9 µM (active). In the case of `CCC(C)c1cc([N+](=O)[O-])cc([N+](=O)[O-])c1O` (stereo not given), the AC50 was 9.09 µM (active). With `CCC(C)(c1ccc(O)cc1)c1ccc(O)cc1` the AC50 was 32.8 µM (active). With `Oc1ccc(C(c2ccc(O)cc2)(C(F)(F)F)C(F)(F)F)cc1` the AC50 was 21.9 µM (active). In the case of `Clc1ccc(C(Cl)(Cl)Cl)cc1`, the outcome was “inactive”. For `O=C(N[C@H]1CN2CCC1CC2)c1cc2ccoc2cn1`, the outcome was “inactive”. With `Cc1cc(-c2ccc(N)c(C)c2)ccc1N` the outcome was “inactive”. With `ClC1=C(Cl)[C@]2(Cl)[C@@H]3[C@@H](Cl)[C@H]4O[C@H]4[C@@H]3C1(Cl)C2(Cl)Cl` the outcome was “inactive”. For `Cc1cccc([N+](=O)[O-])c1`, the outcome was “inactive”. With `ClC(Cl)=C(c1ccc(Cl)cc1)c1ccc(Cl)cc1` the AC50 was 33.4 µM (active). With `C1CC2OC2CC1C1CO1` (stereo not given) the outcome was “inactive”. With `Cc1ccccc1CO[C@@H]1C[C@@]2(C(C)C)CC[C@]1(C)O2` the outcome was “inactive”. In the case of `CCCN(CCC)N=O`, the outcome was “inactive”.
